Assay outcomes as filed in PubChem.
The list is not random: actives were taken first. Their share in the collection is about 21%.
CHX counter: counter-screen hit for Shiga toxin inhibitors, cycloheximide | cell reporter, cycloheximide protein synthesis inhibition counterscreen | AID 2314 | max response, % | actives 12% (n = 300,000); in the data active means max response mostly above about 13%, no sharp cut-off; inactive means mostly below about 14%; further: read at 38.3 µM for the half of the compounds with a filed dose; 0% is about no effect
Pf growth 48h: P. falciparum growth inhibition at 48 hours (one generation). P. falciparum luciferase growth in erythrocytes, 48 h. Potency, µM (highest dose often 28.7 µM), for inactives: at the highest dose activity change, negative = inhibition, most hits filed as inhibitors. actives 5.9% (n = 310,000). AID 504832; further: potency means the concentration at half of the fitted maximal effect; on the % scale 0 is the no-effect control and ±100 the full control effect
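In quantitative HTS format, infected erythrocytes bearing luciferase-reporter parasites were treated for a single generation at 37 C. Luminescence after adding detection reagent served as the growth measure.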
Shiga inhibitor: blocks Shiga toxin action in Vero cells; Vero cells, Shiga toxin protein synthesis inhibition reporter; inhibition, % at 38.7 µM; actives 9.2% (n = 290,000); AID 2315; in the data active means inhibition mostly above about 28%, no sharp cut-off; inactive means mostly below about 43%; further: 0% is about no effect
Pf growth 96h: inhibits malaria parasite growth, 96 h; actives 6.9% (n = 320,000); P. falciparum luciferase reporter growth, 96 h; AID 504834; Potency, µM (highest dose often 28.7 µM), inactives show at the top dose activity change, negative = inhibition, actives largely listed as inhibitors; further: potency means the concentration at half of the fitted maximal effect; on the % scale 0 is the no-effect control and ±100 the full control effect
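Cell-based qHTS: luciferase-tagged P. falciparum in erythrocytes (2% hematocrit, 0.05% parasitemia final) incubated with compounds for 96 hours, 37 C, 5% CO2; luciferase detection reagent then added and luminescence measured.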
* hit, by the source's call; i = inactive; ? = inconclusive; . = no result shown; + = active, no number. Unless noted, the call rests on the fitted dose curve; in most records, active means well fitted inhibition curve with a large enough effect; inconclusive means small, poorly fitted or top-dose-only effect, or another doubt; inactive means no such curve, though single readings can be large or run the other way.

SMILES | CHX counter | Pf growth 48h | Shiga inhibitor | Pf growth 96h
Cc1cc(C(=O)COC(=O)c2n[nH]c3ccccc23)c(C)n1C | 47* | 108% | 62* | -27%
COC(=O)CNC(=O)c1cccc(-c2ccc(OC)cc2)c1 | 36* | 66% | 80* | 2.3µM*
COc1cc(OC)cc(-c2c(-c3ccc(F)cc3)c3cc(Br)ccc3n2C)c1 | . | -21% | . | ?
Cc1ccc(NC(=O)CCNC(=O)Cn2cnc3ccccc3c2=O)cc1F | -4 | -4% | -5 | 9%
COc1cc(OC)cc(C(=O)Nc2cccc(C(C)=O)c2)c1 | 25* | ? | 48* | -19%
Cc1ccc(Nc2nc(-c3ccc(S(=O)(=O)N4CCOCC4)cc3)cs2)cc1Cl | 15 | 10µM* | 34 | -11%
O=C(Nc1ccc2c(c1)CCC2)C1CCCO1 (configuration not stated) | 39* | 90% | 53* | .
Cc1ccccc1C(N)c1ccncc1 (configuration not stated) | -1 | 31% | -3 | 5.9µM*
COc1ccc(CNS(=O)(=O)c2ccc3c(c2)CCN3C(=O)C2CCC2)cc1 | 1 | -1% | -4 | -9%
COc1cccc(/C=N/Nc2nn3cnnc3c3ccccc23)c1O | -1 | ? | 0 | 0.33µM*
Nc1nc(SCc2ccccc2Cl)[nH]c(=O)c1-c1ccccc1 | 10 | -17% | 16 | 11%
O=C1NCCN/C1=C\C(=O)c1ccc(Cl)cc1 | 55* | 145% | 67* | 315%
COc1ccc(/C=N/NC(=S)N[C@H]2CC3CCC2C3)cc1 (some centres not stated) | 13* | 4.1µM* | 18 | 5.2µM*
O=c1sc(Nc2ccccc2)nc2ccccc12 | -2 | 8% | -15 | -22%
COc1ccccc1N1CCN(S(=O)(=O)c2cc3[nH]c(=O)c(=O)[nH]c3cc2C)CC1 | -1 | 9.3µM* | -5 | ?
CCCCC(=O)Nc1cnc(NC(=O)c2cccs2)cc1C | 31* | 95% | . | 9%
CCOc1ccccc1/C=C/c1nc2ccccc2[nH]c1=O | 13* | 13% | 17 | 5%
CC(C)n1cnc2c(NCc3ccccc3)nc(NCCO)nc21 | -3 | . | -6 | .
CCN(CC)c1ccc(/C=C2/C(=O)c3ccc(C(=O)O)cc3C2=O)cc1 | 77* | -5% | 68* | 7%
Cc1ccc(F)cc1NC(=O)CSc1ncccn1 | 4 | 3% | -16 | -3%
Oc1ccccc1Cc1c(O)ccc2ccccc12 | . | 16% | . | -12%
CCc1ccc(NC(=O)CCC(=O)c2ccccc2)cc1 | 0 | . | -5 | 146%
O=C(CCCCCn1nnc2ccccc2c1=O)Nc1ccccc1F | 4 | ? | 29 | 0%
O=C(Cc1ccccc1F)Nc1nc(-c2cccs2)cs1 | 37* | 57% | 50* | ?
CCc1ccc(NC(=O)Nc2cccc(OC)c2)cc1 | 26* | 104% | 105* | 24%
SMILES | CHX counter | Pf growth 48h | Shiga inhibitor | Pf growth 96h
CC(C)CCOC(=O)/C(=C/c1ccco1)NC(=O)/C=C/c1ccccc1 | 20* | ? | 51 | 4.1µM*
COc1ccccc1Nc1ncccc1C(=O)O | -1 | 11% | 17 | 9.3µM*
CC(=O)Nc1ccc(/C=C2\CCc3ccccc3C2=O)cc1 | 23 | 76% | -4 | 19%
COc1ccc(NS(=O)(=O)c2ccc(N3CCCC3)c(NC(=S)Nc3ccc(SC(F)F)cc3)c2)cc1 | 8 | ? | -4 | 13µM*
CC(C)(C)NC(=O)C1CCN(S(=O)(=O)c2cccc3nsnc23)CC1 | -2 | 4% | -13 | 16%
Cc1c(C(=O)c2ccccc2)oc2ccc3ccccc3c12 | 51* | 270% | 106* | i
COc1ccccc1N1CCN(S(=O)(=O)c2ccc3nc(-c4ccccc4)[nH]c3c2)CC1 | -7 | -25% | -8 | 2.9µM*
CS(=O)(=O)N(CCc1ccccc1)CC(=O)N1CCN(c2ccc(F)cc2)CC1 | -3 | -15% | -7 | ?
COc1ccc(OP(=O)(Nc2ccccc2)Nc2ccccc2)cc1 | -3 | -7% | 35 | .
O=C(CCN1C(=O)C2CC=CCC2C1=O)Nc1cc(C(F)(F)F)ccc1N1CCCC1 (configuration not stated) | . | 4% | . | 3%
N#CCSc1nnc2ccc3ccccc3n12 | 13* | 41% | + | 27%
Cc1c(C(=O)O)sc2nc(CSc3ncc(C(F)(F)F)cc3Cl)[nH]c(=O)c12 | 0 | 46% | -3 | 48%
CC1(C)CC(=O)c2c(nc(SCC(=O)Nc3nsc(-c4ccccc4)n3)c(C#N)c2-c2ccccc2)C1 | 2 | ? | 15 | 15µM*
Cc1ccc(C(=O)NC(NC(=O)c2ccc(C)cc2)c2cccc([N+](=O)[O-])c2)cc1 | 0 | ? | -2 | ?
O=C(CSc1ncnc2c1cnn2-c1ccccc1)NC1CCCC1 | . | 54% | . | 62%
CCOc1ccc(S(=O)(=O)N(C)c2ccc(OCC(=O)Nc3nccs3)cc2)cc1 | 6 | 1.9µM* | 12 | ?
O=C(CCc1ccccc1)Nc1ccccc1[N+](=O)[O-] | 26* | 91% | 54* | ?
CC(/C=N\NC(=O)c1ccc(C)nc1)=C\c1ccccc1 | 12 | ? | 39 | ?
Nc1ccc(-c2nc3cc(N)ccc3s2)cc1 | 38* | 136% | 67* | ?
O=S(=O)(NCc1cc(-c2ccccc2)no1)c1ccc(Cl)cc1 | 1 | 34% | -13 | 132%
CCOC(=O)c1cnc(-n2nc(C)cc2C)nc1Nc1ccc2c(c1)OCO2 | 2 | 12% | -25 | 15µM*
O=C(Cn1ncc2c(=O)oc3ccccc3c21)NCC1COc2ccccc2O1 (configuration not stated) | -3 | . | 3 | 1.9µM*
CCCCN(C(=O)NCCCCCCNC(=O)N(CCCC)C1CCS(=O)(=O)C1)C1CCS(=O)(=O)C1 (configuration not stated) | 4 | ? | 2 | ?
CC(=O)Nc1ccc2c(c1)ncn2C | -2 | 30% | -4 | -20%
O=C(COC(=O)C12CC3CC(CC(Br)(C3)C1)C2)Nc1cccnc1Cl | 1 | 2% | 19 | 18%
CCC(C)N(C(=O)CN1C(=O)NC2(CCc3ccccc32)C1=O)C1CCS(=O)(=O)C1 (configuration not stated) | . | 9% | . | 20%
O=C(C1CCN(S(=O)(=O)c2cccnc2)CC1)N1CCN(C2CCCC2)CC1 | 4 | 0% | 12 | 10µM*
NC(=O)COC(=O)c1ccccc1SCC(=O)NC1CCCCCC1 | 1 | 6% | -9 | -1%
O=c1c2ccc([N+](=O)[O-])cc2ncn1CCOc1ccccc1 | 20* | ? | 54* | ?
O=C(NCCOc1ccc(F)cc1)C1CCN(S(=O)(=O)c2ccccc2)CC1 | -5 | 13% | 14 | 0%
